# Results as given in publication PMC7862700, “An all-to-all approach to the identification of sequence-specific readers for epigenetic DNA modifications on cytosine”.
# Experiments:
# Assay in all cases: DAPPL (digital affinity profiling via proximity ligation, sequencing); 10 mM Tris-HCl pH 7.5, 50 mM NaCl, 1 mM DTT, 4% glycerol, room temperature, 30 min; GST-TFs on glutathione beads, 16-mer random dsDNA library, 0.1% formaldehyde crosslink after washing; high values mean tight binding
# FEV = target: T1, FEV (Homo sapiens, UniProt Q99581 1-238); conditions: protein: recombinant; tags: N-terminal GST; dsDNA, one strand shown
# T1 sequence: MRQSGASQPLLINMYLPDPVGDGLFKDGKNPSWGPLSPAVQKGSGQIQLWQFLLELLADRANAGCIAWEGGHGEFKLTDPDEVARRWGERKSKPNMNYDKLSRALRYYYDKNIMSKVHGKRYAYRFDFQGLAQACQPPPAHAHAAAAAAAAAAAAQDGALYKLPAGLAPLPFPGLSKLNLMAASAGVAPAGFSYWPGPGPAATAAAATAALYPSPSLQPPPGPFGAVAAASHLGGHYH
# Procedure, shortened: (§1)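 GST fusions of human transcription factors were expressed in yeast and captured with glutathione beads. Once given DNA barcodes and pooled alongside a tag-only sample, they were incubated for 30 min at room temperature with 200 nmole of a random double-stranded 16-mer DNA library in Tris/NaCl/DTT/glycerol buffer, then washed, crosslinked (0.1% formaldehyde), proximity-ligated, PCR-amplified and sequenced on an Illumina NextSeq500. The binding signal of each hexamer is its read frequency for a factor divided by its frequency for the tag-only sample.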
# ETV5 = ETV5 (Homo sapiens, UniProt P41161 1-510); conditions: protein: recombinant; tags: N-terminal GST; dsDNA, one strand shown
# Chain of ETV5 (P41161 whole entry): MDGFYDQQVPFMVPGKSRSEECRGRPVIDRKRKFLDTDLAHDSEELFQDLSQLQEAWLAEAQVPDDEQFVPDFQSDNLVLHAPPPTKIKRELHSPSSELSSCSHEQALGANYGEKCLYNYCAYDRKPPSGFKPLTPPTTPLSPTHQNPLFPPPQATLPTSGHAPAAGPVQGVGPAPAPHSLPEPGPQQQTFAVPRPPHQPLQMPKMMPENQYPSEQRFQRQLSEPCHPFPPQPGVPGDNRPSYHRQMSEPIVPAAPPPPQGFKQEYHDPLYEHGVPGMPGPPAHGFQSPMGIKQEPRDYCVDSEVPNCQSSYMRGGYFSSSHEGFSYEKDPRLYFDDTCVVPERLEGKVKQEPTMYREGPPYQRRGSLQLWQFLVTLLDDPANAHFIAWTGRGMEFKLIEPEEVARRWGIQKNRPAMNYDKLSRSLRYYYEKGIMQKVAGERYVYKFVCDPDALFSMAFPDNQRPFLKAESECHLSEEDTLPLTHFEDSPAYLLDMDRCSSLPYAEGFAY
# Procedure, shortened: as §1
# HSF1 = HSF1 (Homo sapiens, UniProt Q00613 1-529); conditions: protein: recombinant; tags: N-terminal GST; chain copies: 3; dsDNA, one strand shown
# Chain of HSF1 (Q00613 whole entry): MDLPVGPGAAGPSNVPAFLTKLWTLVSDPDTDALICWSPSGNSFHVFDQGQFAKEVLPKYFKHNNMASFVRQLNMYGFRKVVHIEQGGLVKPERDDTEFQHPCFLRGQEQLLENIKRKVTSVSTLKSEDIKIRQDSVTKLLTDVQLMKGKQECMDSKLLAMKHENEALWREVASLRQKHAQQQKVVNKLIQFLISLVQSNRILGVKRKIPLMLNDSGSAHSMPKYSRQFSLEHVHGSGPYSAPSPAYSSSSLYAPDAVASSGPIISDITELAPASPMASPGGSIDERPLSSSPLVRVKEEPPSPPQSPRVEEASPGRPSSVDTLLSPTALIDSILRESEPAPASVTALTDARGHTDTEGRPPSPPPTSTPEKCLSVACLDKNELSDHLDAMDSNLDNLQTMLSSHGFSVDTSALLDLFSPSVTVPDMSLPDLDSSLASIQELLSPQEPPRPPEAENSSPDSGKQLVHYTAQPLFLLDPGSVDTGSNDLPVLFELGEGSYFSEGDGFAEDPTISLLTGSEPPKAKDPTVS
# Procedure, shortened: as §1
# SPIC = target: T2, SPIC (Homo sapiens, UniProt Q8N5J4 1-248); conditions: protein: recombinant; tags: N-terminal GST; dsDNA, one strand shown
# T2 sequence: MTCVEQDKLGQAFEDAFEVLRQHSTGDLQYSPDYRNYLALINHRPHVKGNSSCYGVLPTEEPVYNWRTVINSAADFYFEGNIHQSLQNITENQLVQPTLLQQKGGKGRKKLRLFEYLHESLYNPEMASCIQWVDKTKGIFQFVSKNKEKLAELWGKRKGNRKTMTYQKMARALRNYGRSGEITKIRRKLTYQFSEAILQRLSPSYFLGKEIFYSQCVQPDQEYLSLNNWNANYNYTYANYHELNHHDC
# Procedure, shortened: as §1
# ELF4 = ELF4 (Homo sapiens, UniProt Q99607 1-663); conditions: protein: recombinant; tags: N-terminal GST; dsDNA, one strand shown
# Chain of ELF4 (Q99607 whole entry): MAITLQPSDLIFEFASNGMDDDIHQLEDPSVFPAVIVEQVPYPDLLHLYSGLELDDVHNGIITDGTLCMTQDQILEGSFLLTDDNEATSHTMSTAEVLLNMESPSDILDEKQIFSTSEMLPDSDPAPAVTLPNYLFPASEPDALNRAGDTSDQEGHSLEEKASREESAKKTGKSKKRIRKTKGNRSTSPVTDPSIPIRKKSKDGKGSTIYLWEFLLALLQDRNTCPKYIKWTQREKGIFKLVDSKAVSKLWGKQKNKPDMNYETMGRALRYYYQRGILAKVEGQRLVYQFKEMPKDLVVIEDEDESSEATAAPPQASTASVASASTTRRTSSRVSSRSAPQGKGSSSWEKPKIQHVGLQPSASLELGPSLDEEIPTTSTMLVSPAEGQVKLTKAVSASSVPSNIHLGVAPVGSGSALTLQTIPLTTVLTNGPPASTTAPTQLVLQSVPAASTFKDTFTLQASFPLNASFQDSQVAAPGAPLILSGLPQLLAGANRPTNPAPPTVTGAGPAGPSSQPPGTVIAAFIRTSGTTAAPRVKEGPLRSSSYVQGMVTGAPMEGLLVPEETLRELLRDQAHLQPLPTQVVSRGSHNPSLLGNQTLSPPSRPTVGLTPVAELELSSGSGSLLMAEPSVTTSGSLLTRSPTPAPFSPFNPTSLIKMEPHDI
# Procedure, shortened: as §1
# ELK4 = target: T3, ELK4 (Homo sapiens, UniProt P28324-2 1-405); conditions: protein: recombinant; tags: N-terminal GST; dsDNA, one strand shown
# T3 sequence: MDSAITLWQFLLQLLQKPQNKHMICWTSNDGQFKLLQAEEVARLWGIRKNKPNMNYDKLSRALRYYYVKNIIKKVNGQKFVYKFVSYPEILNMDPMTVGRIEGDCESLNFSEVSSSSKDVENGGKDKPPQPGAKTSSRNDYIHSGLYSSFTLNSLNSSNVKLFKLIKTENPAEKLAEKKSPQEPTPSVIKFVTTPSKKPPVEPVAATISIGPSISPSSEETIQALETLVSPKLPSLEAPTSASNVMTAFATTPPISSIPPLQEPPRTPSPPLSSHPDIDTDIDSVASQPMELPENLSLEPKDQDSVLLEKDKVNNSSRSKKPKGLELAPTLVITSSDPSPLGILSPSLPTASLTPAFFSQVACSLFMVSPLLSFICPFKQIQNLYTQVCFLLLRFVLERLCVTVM
# Procedure, shortened: as §1
# ETV2 = target: T4, ETV2 (Homo sapiens, UniProt O00321 1-342); conditions: protein: recombinant; tags: N-terminal GST; dsDNA, one strand shown
# T4 sequence: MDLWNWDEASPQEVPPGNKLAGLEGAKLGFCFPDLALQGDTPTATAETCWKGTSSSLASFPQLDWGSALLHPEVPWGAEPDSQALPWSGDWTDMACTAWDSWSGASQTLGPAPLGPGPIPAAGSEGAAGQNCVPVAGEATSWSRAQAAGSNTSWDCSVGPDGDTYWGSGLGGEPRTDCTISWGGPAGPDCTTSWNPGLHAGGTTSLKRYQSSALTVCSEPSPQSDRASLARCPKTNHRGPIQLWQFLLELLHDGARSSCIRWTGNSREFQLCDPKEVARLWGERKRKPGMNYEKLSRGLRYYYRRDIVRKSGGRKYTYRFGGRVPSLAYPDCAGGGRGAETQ
# Procedure, shortened: as §1
# ELF3 = target: T5, ELF3 (Homo sapiens, UniProt P78545 1-371); conditions: protein: recombinant; tags: N-terminal GST; dsDNA, one strand shown
# T5 sequence: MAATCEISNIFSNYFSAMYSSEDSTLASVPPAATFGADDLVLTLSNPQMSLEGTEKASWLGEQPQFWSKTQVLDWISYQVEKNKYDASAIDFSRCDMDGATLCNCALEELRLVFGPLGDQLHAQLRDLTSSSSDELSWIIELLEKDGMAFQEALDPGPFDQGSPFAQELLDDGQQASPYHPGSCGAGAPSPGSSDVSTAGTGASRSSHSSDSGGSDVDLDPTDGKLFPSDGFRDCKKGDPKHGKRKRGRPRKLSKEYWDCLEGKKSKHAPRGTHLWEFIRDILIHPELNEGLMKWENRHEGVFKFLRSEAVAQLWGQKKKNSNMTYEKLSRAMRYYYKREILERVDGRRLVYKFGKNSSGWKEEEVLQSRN
# Procedure, shortened: as §1
# CRX = CRX (Homo sapiens, UniProt O43186 1-299); conditions: protein: recombinant; tags: N-terminal GST; dsDNA, one strand shown
# Chain of CRX (O43186 whole entry): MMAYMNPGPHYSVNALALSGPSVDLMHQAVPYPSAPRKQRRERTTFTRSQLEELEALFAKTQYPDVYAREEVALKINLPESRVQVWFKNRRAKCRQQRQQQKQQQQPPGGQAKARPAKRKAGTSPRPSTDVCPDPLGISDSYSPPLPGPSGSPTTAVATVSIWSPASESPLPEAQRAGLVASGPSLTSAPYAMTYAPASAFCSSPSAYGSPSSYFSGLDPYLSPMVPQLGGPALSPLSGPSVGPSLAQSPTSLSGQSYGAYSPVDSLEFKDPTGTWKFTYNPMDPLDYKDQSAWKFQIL
# Procedure, shortened: as §1
# ETV1 = ETV1 (Homo sapiens, UniProt P50549 1-477); conditions: protein: recombinant; tags: N-terminal GST; dsDNA, one strand shown
# Chain of ETV1 (P50549 whole entry): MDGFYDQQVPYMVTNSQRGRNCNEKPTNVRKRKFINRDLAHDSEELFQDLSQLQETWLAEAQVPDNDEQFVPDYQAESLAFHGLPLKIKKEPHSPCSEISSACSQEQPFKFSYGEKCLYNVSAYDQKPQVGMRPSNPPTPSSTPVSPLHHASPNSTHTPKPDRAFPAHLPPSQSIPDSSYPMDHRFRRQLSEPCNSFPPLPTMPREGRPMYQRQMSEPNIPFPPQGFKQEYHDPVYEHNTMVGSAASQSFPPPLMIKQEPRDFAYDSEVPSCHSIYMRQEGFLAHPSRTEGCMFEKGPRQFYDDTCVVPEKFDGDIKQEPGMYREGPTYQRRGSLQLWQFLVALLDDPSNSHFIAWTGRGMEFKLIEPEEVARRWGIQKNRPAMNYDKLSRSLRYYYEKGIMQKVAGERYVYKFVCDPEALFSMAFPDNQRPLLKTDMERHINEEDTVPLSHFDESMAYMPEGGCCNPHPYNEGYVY
# Procedure, shortened: as §1
sequence,measurement,setting,value
TGCACT,binding signal,FEV,"1.51 fold enrichment (6-mer frequency, TF over GST control)"
same,binding signal,ETV5,"1.37 fold enrichment (6-mer frequency, TF over GST control)"
same,binding signal,HSF1,"1.02 fold enrichment (6-mer frequency, TF over GST control)"
same,binding signal,SPIC,"1.33 fold enrichment (6-mer frequency, TF over GST control)"
same,binding signal,ELF4,"1.33 fold enrichment (6-mer frequency, TF over GST control)"
same,binding signal,ELK4,"1.31 fold enrichment (6-mer frequency, TF over GST control)"
same,binding signal,ETV2,"1.46 fold enrichment (6-mer frequency, TF over GST control)"
same,binding signal,ELF3,"1.55 fold enrichment (6-mer frequency, TF over GST control)"
same,binding signal,CRX,"1.06 fold enrichment (6-mer frequency, TF over GST control)"
same,binding signal,ETV1,"1.33 fold enrichment (6-mer frequency, TF over GST control)"
